Screening results: PubChem, National Center for Advancing Translational Sciences (NCATS)
This is a sample that favours compounds with a hit; in the whole collection about 5.3% have one here.
TDP1 block: inhibitors of human tyrosyl-DNA phosphodiesterase TDP1. Q9NUW8. recombinant TDP1, AlphaScreen DNA substrate cleavage. Potency, µM (top dose mostly 130 µM), for the others: at the top dose activity change, negative = inhibition, usual class: inhibitors. 350,000 tested, 0.28% active; note: potency is the fitted concentration of half-maximal effect; % is set by controls: 0 for no effect and ±100 for the full control effect; nearly all actives have a fitted effect of over 40% in size
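Signal: AlphaScreen proximity between streptavidin donor and anti-FITC acceptor beads on intact substrate. Reaction: Tdp1 1 nM, substrate 15 nM final, 5 min RT after 15 min compound preincubation.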
BAZ2B block: BAZ2B (human) inhibition; AlphaScreen BAZ2B-H3K14Ac peptide displacement; Q9UIF8; 360,000 tested, 4.4% active; AID 504333; Potency, µM (doses to about 114 µM), for inactives: at the highest dose activity change, negative = inhibition, hits mostly inhibitors; note: potency is the fitted concentration of half-maximal effect; % is set by controls: 0 for no effect and ±100 for the full control effect; nearly all actives have a fitted effect of over 60% in size
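Complex of BAZ2B and biotin-H3K14Ac (50 nM apiece) forms over 30 min at RT, then faces library compounds up to 110 uM for another 30 min; AlphaScreen beads added, 20 min dark incubation, luminescence read.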
JMJD2A Tudor: inhibitors of human JMJD2A Tudor domain; AID 504339; O75164; Potency, µM (titrated, usually from 114 µM), inactives show top-dose activity change, negative = inhibition, hits mostly inhibitors; AlphaScreen JMJD2A-Tudor / H3K4me3 peptide binding; 390,000 tested, 4.4% active; note: potency is the fitted concentration of half-maximal effect; % is set by controls: 0 for no effect and ±100 for the full control effect; nearly all actives have a fitted effect of over 50% in size
HP1b chromo inh: blocks HP1-beta chromodomain binding to methylated histone tails | P83916 | AlphaScreen HP1-beta / biotin-H3K9me3 peptide binding | Potency, µM (doses to about 114 µM), for the others: at the top dose activity change, negative = inhibition, hits mostly inhibitors | 390,000 tested, 0.56% active | AID 540317; note: potency is the fitted concentration of half-maximal effect; nearly all actives have a fitted effect of over 70% in size
Target sequence (P83916 whole entry, looked up): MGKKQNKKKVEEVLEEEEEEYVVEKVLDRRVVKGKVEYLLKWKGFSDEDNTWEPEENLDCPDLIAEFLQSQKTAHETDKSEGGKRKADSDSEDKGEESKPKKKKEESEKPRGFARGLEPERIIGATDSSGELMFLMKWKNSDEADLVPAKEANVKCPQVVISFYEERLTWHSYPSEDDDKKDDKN
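HP1-beta protein (50 nM final) preincubated 30 min at room temperature with biotinylated H3(1-18)K9me3 peptide (50 nM) in PBS pH 7.4, 0.01% Tween-20, then compound added for 30 min. AlphaScreen streptavidin donor/nickel chelate acceptor beads (10 ug/mL final), 30 min dark, luminescence read.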
Six1-Eya2 inh: Six1/Eya2 interaction inhibition; AlphaScreen GST-Six1/His-Eya2 binding, biochemical; stronger effect = lower value; 360,000 tested, 0.56% active; activity change, % (concentration not given with the values); AID 651725; Q15475+O00167; in the data active = activity change below about -65%; inconclusive = mostly about -30% to -63%; note: % is set by controls: 0 for no effect and ±100 for the full control effect
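AlphaScreen luminescence read after one hour at 37 °C in darkness. Pin-transferred compounds met GST-Six1 and His-Eya2 protein (5X stock 250 nM/500 nM) plus glutathione donor and Ni-chelate acceptor beads (5X, 50 ug/mL).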
CtBP-E1A blk: inhibitors of CtBP/E1A interaction. AlphaScreen GST-E1A/His-CtBP binding, 1536-well; stronger effect = lower value. activity change, % (test concentration not listed). 340,000 tested, 0.49% active; in the data active = activity change below about -65%; inconclusive = mostly about -30% to -63%; note: % is set by controls: 0 for no effect and ±100 for the full control effect
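GST-E1A and His-tagged CtBP (125 nM each as 5X stock) were preincubated with pin-transferred compound for 2 h at 37 °C in the dark, then glutathione donor and nickel acceptor beads were added for 1 h before AlphaScreen reading.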
The depositor's hits bear a star; ? = inconclusive; nt = no result shown; [ ] = dose if it differs, or a comment. Unless noted, calls come from the whole dose curve; as a rule, active = well fitted inhibition curve with a large enough effect; inconclusive = small, poorly fitted or top-dose-only effect; inactive = no such curve, though single readings can be large or run the other way.

SMILES | TDP1 block | BAZ2B block | JMJD2A Tudor | HP1b chromo inh | Six1-Eya2 inh | CtBP-E1A blk
C[C@@H]1O[C@@H](O[C@@H]2[C@@H](O)[C@H](OCCc3ccc(O)c(O)c3)O[C@H](CO)[C@H]2OC(=O)/C=C/c2ccc(O)c(O)c2)[C@H](O)[C@H](O)[C@H]1O | -4% | nt | 18µM* | ? | ? | -5
CN(C)c1ccc2c(c1[N+](=O)[O-])Cc1ccccc1-2 | nt | nt | 16µM* | ? | ? | 9
CCC(=O)[C@@]1(C)[C@H](C)C[C@@H]2[C@@H]3CCC4=CC(=O)C=C[C@@]4(C)[C@H]3[C@H](O)C[C@]21C | 5%[56.1 µM] | nt | nt | nt | nt | nt
Cc1ccc(OCC(O)CN2CCOCC2)c(C)c1 (stereo not drawn) | nt | -36% | 89µM* | 1% | 2 | nt
Cc1cccc(-c2nc3cc(NC(=O)COc4ccccc4F)ccc3o2)c1 | 2% | 6% | -9% | 67% | nt | nt
COc1cccc(C#Cc2c(C=O)n(C)c3ccccc23)c1 | 18µM* | 334% | 311% | 491% | 126 | 116
COc1ccc(-c2cc(=O)n(-c3nc4ccccc4[nH]3)[nH]2)cc1 | 10% | 28µM* | ? | 15% | ? | -65*
C=C1CCC[C@]2(C)C[C@H]3OC(=O)C(CNCCN(CC)CC)[C@H]3CC12 (stereo partly drawn) | nt | 25µM* | 1.8µM* | ? | 6 | -2
NC(=O)C1O[C@@H](O)[C@H](O)[C@@H](O)[C@H]1O (stereo partly drawn) | 6% | nt | nt | nt | nt | nt
COC(=O)c1cc(CN2C(=O)c3ccccc3C2=O)c(O)c([N+](=O)[O-])c1 | nt | 56µM* | -6% | 49% | -2 | 24
CC1(Cn2ccnn2)[C@H](C(=O)O)N2C(=O)C[C@H]2S1(=O)=O (stereo partly drawn) | 4% | nt | nt | nt | nt | nt
Cc1ccc(Nc2nc(N)c([N+](=O)[O-])c(N3CCC(C)CC3)n2)cc1C | 7% | 25µM* | 56µM* | ? | 2 | 0
CCc1ccc(N=c2c([N+](=O)[O-])nn(-c3ccc4c(c3)OCCO4)n2O)cc1 | 8% | 25µM* | 32µM* | ? | -22 | ?
CCOc1ccc(-n2c(SCC(=O)N3CCC(C)CC3)nc3c([nH]c4ccccc43)c2=O)cc1 | -3% | -1% | 0% | 11%[57 µM] | nt | nt
O=C(c1cccc([N+](=O)[O-])c1)N1CCN(c2ncccn2)CC1 | nt | 0% | 2% | 72% | 5 | nt
CCCCn1cc(S(=O)(=O)c2ccccc2)c(=O)c2cc(F)c(N3CCC(C)CC3)cc21 | -4% | 5% | -13% | 29% | nt | nt
CN1CCN(C(=O)c2ccc(CSc3ccc(Cl)cc3)cc2)CC1 | 0% | -35% | -33% | -6% | -5 | -4
Cc1cc2c(s1)c1cnn(Cc3cccc(F)c3)c(=O)c1n2C | -10% | nt | -27% | nt | nt | nt
O=[N+]([O-])c1nn(-c2ccc3c(c2)OCCO3)n(O)c1=NC1CCCCCC1 | 11% | 14µM* | 22µM* | ? | ? | ?
CCCCCCSC1=C(C#N)C(=O)NC2(CCCCC2)S1 | 8% | ? | 56µM* | ? | 4 | 22
C=C1C[C@]23CC[C@H]4C(CO)(CO)C[C@@H](O)C[C@@]4(C)[C@@H]2CC[C@H]1C3 | 6% | nt | nt | nt | nt | nt
CC(=NNC(=S)N1CC2CCC(CC2)C1)c1ccccn1 | nt | nt | nt | nt | -14 | -14
CCOc1ccc(-c2c(C)nn3c(C)c(C(=O)NC(C)c4ccccc4)cnc23)cc1OCC (stereo not drawn) | 7% | -20% | -28% | 3% | nt | nt
COc1ccc(C2c3[nH]c4ccccc4c3CCN2C(=O)c2cn3ccccc3n2)c(F)c1 (stereo not drawn) | 5% | 22µM* | ? | -5% | -4 | -2
CC(C)C[C@@H](CNCC(=O)[C@H](Cc1c[nH]c2ccccc12)NC(=O)c1[nH]cnc1C(=O)N[C@@H](C)CN)NC(=O)c1nc[nH]c1C(=O)N[C@@H](Cc1ccccc1)C(=O)O | nt | nt | ? | 39% | -6 | -13
SMILES | TDP1 block | BAZ2B block | JMJD2A Tudor | HP1b chromo inh | Six1-Eya2 inh | CtBP-E1A blk
Cc1nn(-c2ccccc2)c(OC(=O)c2ccccc2F)c1S(=O)(=O)c1ccccc1 | 2%[12.3 µM] | ? | -33% | -2% | nt | nt
CCOC(=O)c1c(C)c(-c2ccccc2)n(CC(=O)Nc2cccc(C)c2C)c1C | 0% | -3% | -16% | 22% | nt | nt
FC(F)(F)c1cnc(C(c2ccccn2)c2ncn[nH]2)c(Cl)c1 (stereo not drawn) | 3% | 2.5µM* | 16µM* | 28% | -89* | ?
O=C(Nc1ccc(Nc2ccccc2)cc1)Nc1ccccc1Cl | 9% | 20µM* | ? | ? | -28 | ?
O=C(CCN1C(=O)/C(=C/c2cccs2)SC1=S)Nc1cccc(C(=O)O)c1 | -4% | 50µM* | -29% | -7% | -25 | -27
O=C(NCc1ccc2c(c1)OCO2)O[C@@H]1C(=O)c2cc(Br)ccc2O[C@H]1c1ccc2c(c1)OCO2 | 12% | nt | nt | nt | nt | nt
COc1ccccc1CN1CCN(C2CCN(C(=O)NC(C)C)CC2)C(=O)C1=O | -9% | -7% | 9% | 24% | nt | nt
CCc1nnc(NS(=O)(=O)c2ccc(NCc3cc(Br)ccc3O)cc2)s1 | 5% | -23% | -21% | 13% | -18 | -30
CCc1ccc(NC(=O)Cn2ncc3c(C)n(Cc4cccc(Cl)c4)c(C)c3c2=O)cc1 | 0% | 79µM* | -8% | 22% | nt | nt
CCC(C)NC(=O)C1CCN(CCCc2ccccc2)CC1 (stereo not drawn) | nt | 50µM* | 10µM* | -28% | -5 | 2
CCc1ccccc1NC(=O)C(C)n1nc(-c2ccc(C)c(C)c2)ccc1=O (stereo not drawn) | nt | -17% | ? | 19% | nt | nt
O=C(Nc1nc(-c2ccccn2)cs1)c1ccc(Cl)s1 | 10% | 22µM* | 79µM* | 33% | ? | ?
N#C/C(=C\c1cccnc1)C(=O)Nc1ccccc1 | 5% | 11% | 0% | 20% | -4 | 3
COc1ccc(-c2cc(C(=O)Nc3c(C)nn(Cc4ccc(C)cc4)c3C)no2)cc1OC | 3% | -9% | -6% | 27% | nt | nt
C=CCNc1nc(C(=O)OCC(=O)Nc2c(Cl)cccc2C(F)(F)F)cs1 | -2%[0.505 µM] | ? | 35µM* | 14% | 12 | -21
Cc1cccc(CCN=c2c([N+](=O)[O-])nn(-c3ccccc3)n2O)c1 | 9% | nt | 50µM* | ? | ? | ?
